Measured values reported in PubChem BioAssay AID1159580 (chemical genetic matrix, 2015).
Hit rate of the full screen: of about 5,500 compounds, about 2,000 (36%) were called active. Not shown: some 18% with an inconclusive outcome. Rule as the data show it: active = normalized growth mostly below about 0.91 (no sharp cut-off); inconclusive = no clear call, values can overlap the other calls; inactive = mostly above about 0.92. The list shows a part of the results.

Test: chemical genetic growth profiling, strain panel (AID 1159580);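 also: tested at 20 µM; growth read once vehicle control cultures reached saturation at 30 °C; 1 = growth at the plate median or of vehicle wells; lower values mean less growth of the strain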
Settings: growth OD

Measured: normalized growth

CC(=O)O[C@@H]1CC2C(C)(C)C(=O)C=C[C@]2(C)C2CC[C@@]3(C)[C@H](c4ccoc4)OC(=O)[C@H]4O[C@]43[C@@]21C (stereo partly drawn)
inactive: S. cerevisiae deletion strains, locus YJR066W, strain TOR1, active compounds read low 0.932 | S. cerevisiae deletion strains, locus YKL009W, strain mrt4, active compounds read low 1.07 | S. cerevisiae deletion strains, locus YKL068W, active compounds read low 1 | S. cerevisiae deletion strains, locus YKL085W, strain MDH1 (second series), active compounds read low 1.03 | S. cerevisiae deletion strains, locus YKL085W, strain MDH1, active compounds read low 1.03 | S. cerevisiae deletion strains, locus YKL160W, strain elf1, active compounds read low 1.02 | S. cerevisiae deletion strains, locus YKR001C, strain vps1, active compounds read low 0.975 | S. cerevisiae deletion strains, locus YKR026C, strain gcn3, active compounds read low 0.985 | S. cerevisiae deletion strains, locus YKR091W, strain srl3, active compounds read low 1 | S. cerevisiae deletion strains, locus YLL001W, strain dnm1, active compounds read low 0.972 | S. cerevisiae deletion strains, locus YLL026W, active compounds read low 1.01 | S. cerevisiae deletion strains, locus YLL041C, strain sdh2, active compounds read low 0.992 | S. cerevisiae deletion strains, locus YLR027C, strain aat2, active compounds read low 1.02 | S. cerevisiae deletion strains, locus YLR039C, strain RIC1, active compounds read low 0.877 | S. cerevisiae deletion strains, locus YLR058C, strain SHM2, active compounds read low 1 | S. cerevisiae deletion strains, locus YLR102C, strain apc9, active compounds read low 0.993 | S. cerevisiae deletion strains, locus YLR113W, strain HOG1, active compounds read low 0.987 | S. cerevisiae deletion strains, locus YLR221C, strain rsa3, active compounds read low 0.989 | S. cerevisiae deletion strains, locus YLR258W, strain gsy2, active compounds read low 1.01 | S. cerevisiae deletion strains, locus YLR262C, strain YPT6 (second series), active compounds read low 0.927 | S. cerevisiae deletion strains, locus YLR262C, strain YPT6, active compounds read low 0.962 | S. cerevisiae deletion strains, locus YLR268W, strain sec22, active compounds read low 1 | S. cerevisiae deletion strains, locus YLR320W, strain mms22, active compounds read low 0.954 | S. cerevisiae deletion strains, locus YLR330W, strain CHS5, active compounds read low 1.01 | S. cerevisiae deletion strains, locus YLR342W, strain FKS1 (second series), active compounds read low 0.966 | S. cerevisiae deletion strains, locus YLR342W, strain FKS1, active compounds read low 1.01 | S. cerevisiae deletion strains, locus YLR357W, strain rsc2, active compounds read low 1.12 | S. cerevisiae deletion strains, locus YLR370C, strain arc18, active compounds read low 1 | S. cerevisiae deletion strains, locus YLR371W, strain rom2, active compounds read low 0.989 | S. cerevisiae deletion strains, locus YLR384C, strain iki3, active compounds read low 1.02 | S. cerevisiae deletion strains, locus YLR418C, strain cdc73, active compounds read low 1.04 | S. cerevisiae deletion strains, locus YML016C, strain PPZ1, active compounds read low 0.999 | S. cerevisiae deletion strains, locus YML032C, strain rad52, active compounds read low 0.993 | S. cerevisiae deletion strains, locus YML120C, strain ndi1, active compounds read low 0.965 | S. cerevisiae deletion strains, locus YML124C, strain tub3, active compounds read low 0.979 | S. cerevisiae deletion strains, locus YMR058W, strain fet3, active compounds read low 0.983 | S. cerevisiae deletion strains, locus YMR078C, strain ctf18, active compounds read low 0.983 | S. cerevisiae deletion strains, locus YMR125W, strain sto1, active compounds read low 1.07 | S. cerevisiae deletion strains, locus YMR129W, active compounds read low 1 | S. cerevisiae deletion strains, locus YMR205C, strain PFK2, active compounds read low 0.981 | S. cerevisiae deletion strains, locus YMR223W, strain ubp8, active compounds read low 1 | S. cerevisiae deletion strains, locus YMR231W, strain pep5, active compounds read low 1.01 | S. cerevisiae deletion strains, locus YMR263W, strain SAP30, active compounds read low 0.993 | S. cerevisiae deletion strains, locus YMR307W, strain GAS1, active compounds read low 0.918 | S. cerevisiae deletion strains, locus YNL067W, strain RPL9B, active compounds read low 1.01 | S. cerevisiae deletion strains, locus YNL071W, strain lat1, active compounds read low 1 | S. cerevisiae deletion strains, locus YNL183C, strain NPR1, active compounds read low 0.943 | S. cerevisiae deletion strains, locus YNL209W, strain ssb2, active compounds read low 1.01 | S. cerevisiae deletion strains, locus YNL233W, strain BNI4, active compounds read low 1.02 | S. cerevisiae deletion strains, locus YNL248C, strain rpa49, active compounds read low 1.06 | S. cerevisiae deletion strains, locus YNL250W, strain rad50, active compounds read low 1.01 | S. cerevisiae deletion strains, locus YNL271C, strain bni1, active compounds read low 1 | S. cerevisiae deletion strains, locus YNL298W, strain CLA4, active compounds read low 1 | S. cerevisiae deletion strains, locus YNL307C, strain MCK1, active compounds read low 0.989 | S. cerevisiae deletion strains, locus YNL322C, strain KRE1 (second series), active compounds read low 1.01 | S. cerevisiae deletion strains, locus YNL322C, strain KRE1, active compounds read low 1 | S. cerevisiae deletion strains, locus YNR049C, strain mso1, active compounds read low 1.01 | S. cerevisiae deletion strains, locus YNR052C, strain pop2, active compounds read low 0.981 | S. cerevisiae deletion strains, locus YOL006C, strain TOP1, active compounds read low 1.01 | S. cerevisiae deletion strains, locus YOL012C, strain htz1 0.906 | S. cerevisiae deletion strains, locus YOL147C, strain pex11, active compounds read low 0.988 | S. cerevisiae deletion strains, locus YOR001W, strain rrp6, active compounds read low 0.976 | S. cerevisiae deletion strains, locus YOR061W, strain CKA2, active compounds read low 0.997 | S. cerevisiae deletion strains, locus YOR069W, strain VPS5, active compounds read low 1 | S. cerevisiae deletion strains, locus YOR070C, strain gyp1, active compounds read low 1.01 | S. cerevisiae deletion strains, locus YOR080W, strain dia2, active compounds read low 0.996 | S. cerevisiae deletion strains, locus YOR083W, strain WHI5, active compounds read low 0.98 | S. cerevisiae deletion strains, locus YOR106W, strain vam3, active compounds read low 1.03 | S. cerevisiae deletion strains, locus YOR136W, strain idh2, active compounds read low 1.01 | S. cerevisiae deletion strains, locus YOR144C, strain elg1, active compounds read low 0.979 | S. cerevisiae deletion strains, locus YOR184W, strain ser1, active compounds read low 1.02 | S. cerevisiae deletion strains, locus YOR231W, strain MKK1, active compounds read low 0.998 | S. cerevisiae deletion strains, locus YOR265W, strain rbl2, active compounds read low 1.01 | S. cerevisiae deletion strains, locus YOR270C, strain vph1, active compounds read low 0.896 | S. cerevisiae deletion strains, locus YOR290C, strain snf2, active compounds read low 1.02 | S. cerevisiae deletion strains, locus YOR316C, strain cot1, active compounds read low 0.987 | S. cerevisiae deletion strains, locus YPL051W, strain arl3, active compounds read low 1.02 | S. cerevisiae deletion strains, locus YPL078C, strain atp4, active compounds read low 1.01 | S. cerevisiae deletion strains, locus YPL106C, strain sse1, active compounds read low 1.05 | S. cerevisiae deletion strains, locus YPL240C, strain hsp82, active compounds read low 0.997 | S. cerevisiae deletion strains, locus YPL241C, strain CIN2, active compounds read low 0.992 | S. cerevisiae deletion strains, locus YPL256C, strain CLN2, active compounds read low 0.997 | S. cerevisiae deletion strains, locus YPR119W, strain clb2, active compounds read low 0.981 | S. cerevisiae deletion strains, locus YPR141C, strain kar3, active compounds read low 1.01 | S. cerevisiae deletion strains, locus YPR163C, strain tif3, active compounds read low 0.984 | S. cerevisiae deletion strains, locus YPR167C, strain met16, active compounds read low 1 | S. cerevisiae deletion strains, strain wtn01, active compounds read low 1.01 | S. cerevisiae strains, strain wild type, active compounds read low 1
